B2AR ag = activates human beta-2 adrenergic receptor causing internalization. Am2.2-beta2AR cells, FAP receptor internalization, flow cytometry. response, % (no concentration beside the values). 0.43% of 340,000 active. AID 504454;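 active means response above a set limit, near 3 SD of response in nonfluorescent compounds, cut at about 42% in these data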
NadD block = blocks S. aureus nicotinate mononucleotide adenylyltransferase | 0.78% of 360,000 active | inhibition, % at 20 µM | purified NadD enzyme, colorimetric absorbance read-out; in the data active means inhibition above about 26%
Granule exo inh = lytic granule exocytosis inhibition. TALL-104 LAMP-1 surface exposure, flow cytometry; cells stimulated with thapsigargin and PMA. inhibition, % at 10 µM. 0.66% of 360,000 active. AID 651702;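 active means inhibition above about 55%, limit read from the data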
PP1 counter = counter-screen for PP5 inhibitors: inhibitors of human PP1-alpha; P62136; purified PP1alpha, OMFP fluorescence; inhibition, % at 6.7 µM; 0.9% of 320,000 active;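 active means inhibition above the mean inhibition of all tested compounds plus 3 SD, computed separately for each screening campaign, cut at about 15% in these data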
GRK2 inh = inhibitors of human GRK2 displacing RNA aptamer. P25098. inhibition of aptamer binding, % at 10 µM. 0.59% of 330,000 active. bead flow cytometry, FAM-aptamer displacement from GRK2. AID 488847;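 active means inhibition of aptamer binding above 40%, roughly 3 SD of noise, on plates passing a quality check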;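 further: median bead fluorescence of bound FAM aptamer so fluorescent compounds give negative values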
Target sequence (P25098 whole entry, looked up): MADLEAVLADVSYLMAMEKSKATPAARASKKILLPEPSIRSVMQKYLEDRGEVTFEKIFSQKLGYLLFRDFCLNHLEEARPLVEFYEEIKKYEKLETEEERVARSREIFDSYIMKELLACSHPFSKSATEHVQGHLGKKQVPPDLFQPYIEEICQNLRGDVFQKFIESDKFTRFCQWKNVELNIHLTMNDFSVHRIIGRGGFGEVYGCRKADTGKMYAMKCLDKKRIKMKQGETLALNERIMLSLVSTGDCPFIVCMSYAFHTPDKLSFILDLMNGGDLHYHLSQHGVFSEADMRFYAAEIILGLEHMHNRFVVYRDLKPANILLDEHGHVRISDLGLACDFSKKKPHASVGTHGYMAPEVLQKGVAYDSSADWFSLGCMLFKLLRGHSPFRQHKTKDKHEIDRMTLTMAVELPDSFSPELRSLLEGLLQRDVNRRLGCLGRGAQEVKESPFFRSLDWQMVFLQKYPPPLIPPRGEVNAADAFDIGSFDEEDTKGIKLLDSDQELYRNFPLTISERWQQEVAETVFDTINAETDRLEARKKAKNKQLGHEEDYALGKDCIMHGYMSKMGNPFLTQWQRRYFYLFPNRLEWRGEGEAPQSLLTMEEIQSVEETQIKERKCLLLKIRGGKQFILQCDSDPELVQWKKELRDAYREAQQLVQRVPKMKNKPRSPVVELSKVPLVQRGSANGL
PP1 confirm = human PP1 phosphatase inhibition, confirmation. shares compounds with PP1 counter. purified PP1alpha, OMFP substrate fluorescence. inhibition, % at 6.7 µM. 52% of 1,900 active. AID 2358;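 active means mean PP1 inhibition above a set limit taken from the earlier primary screen, cut at about 15% in these data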
PP5 counter = PP5 phosphatase inhibition, counter-screen for PP1 inhibitors | shares compounds with PP1 counter | purified PP5c, OMFP fluorescence | inhibition, % at 6.7 µM | 4% of 1,900 active | AID 2360;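 active means mean PP5 inhibition over triplicate wells above about 9.5% taken from the earlier PP1 screen, limit read from the data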
The depositor's hits bear a star; nt = no result given. A selection: hits, their analogues and other compounds. The true share with any hit is near 2.9%.

SMILES	B2AR ag	NadD block	Granule exo inh	PP1 counter	GRK2 inh	PP1 confirm	PP5 counter
O=C1CC(=O)C(n2cncn2)C(c2cccc(Cl)c2)C1 (configuration not stated)	-1	-7	3	22*	1	-6	-6
O=C(NC(=O)c1ccncc1)NC(c1ccccc1)c1ccccc1	2	0	2	1	2	nt	nt
CCOCCc1nnc(NC(=O)C(C)Oc2ccccc2)s1 (configuration not stated)	-2	0	-7	-2	4	nt	nt
O=C(OCc1nnc(-c2ccccc2)o1)C1CC(=O)N(Cc2ccco2)C1 (configuration not stated)	-4	9	-2	6	0	nt	nt
CCOC(=O)[C@]12CCC=C1N(Cc1ccco1)C(=O)[C@H](CC(=O)N1CCCCC1)C2	nt	9	14	nt	nt	nt	nt
O=C(Nc1nc(-c2nc3ccccc3s2)cs1)C1CC1	-23	-6	-6	24*	0	26*	0
C#CCOCCOCCOCCNc1nc(N2CCN(C(=O)CCCCCCCCCCNC(=O)[C@H](CCCCN)n3cc(CCO)nn3)CC2)nc(N2CCN(C(=O)CCCCCCCCCCNC(=O)[C@H](CCCCN)n3cc(CCO)nn3)CC2)n1	23	9	-3	18*	0	-15	-4
Cc1ccc(Cn2nnc3c(=O)[nH]c(C4CCN(S(=O)(=O)c5ccc(F)cc5)CC4)nc32)cc1	-3	15	2	14	4	nt	nt
O=C(CN1C(=O)NC2(CCCC2)C1=O)OCCOc1cccc(Cl)c1	-1	-6	-2	18*	0	-2	-5
Cc1ccc(NC(=O)CCC(=O)OCC(=O)c2ccc(-c3ccccc3)cc2)cc1	15	8	4	29*	0	21*	-3
COC(=O)c1cc2sccc2n1CC(=O)N(C)c1ccccc1	7	3	1	43*	0	2	0
CN(C)c1ccc(N=c2sc3ccccc3n2C)cc1	-7	2	10	-3	2	nt	nt
CC(C)C(=O)NC(c1cccs1)c1cc([N+](=O)[O-])c2cccnc2c1O (configuration not stated)	2	9	-1	26*	0	16*	8
COc1ccc(-c2nc(S(=O)(=O)c3ccccc3)c(NCCCN3CCOCC3)o2)cc1	-4	1	48	nt	21	nt	nt
COC(=O)c1sc(N)c(C(=O)OC)c1COC(=O)C1CC(=O)N(Cc2ccco2)C1 (configuration not stated)	13	-9	0	18*	4	-3	-2
O=C(CN1C(=O)N/C(=C\c2ccccc2OCc2ccc(C(=O)O)cc2)C1=O)Nc1ccc(F)cc1	5	-1	4	0	0	nt	nt
Cc1ccc(N(CC(=O)NCc2ccccc2)C(=O)c2csnn2)c(C)c1	4	-6	5	2	1	nt	nt
O=C(Nc1ccc(-n2nncc2-c2ccco2)cc1)c1cccc(F)c1	7	-2	2	1	1	nt	nt
CCC(=O)N1CCc2cc(OC)c(OC)cc2C1COc1ccc(C(=O)OC)cc1 (configuration not stated)	-1	0	31	-3	0	nt	nt
Cc1ccc(C)c(NC(=O)Cn2nc(-c3ccccc3)nc2-c2ccccc2)c1	-4	8	1	20*	2	24*	-6
COCCNC(=O)CCc1nnc(C2(c3ccc(Cl)cc3)CCC2)o1	-5	-3	-2	-5	2	nt	nt
CC1(O)C(=O)C=C2C=C(c3ccsc3)OC=C2C1=O (configuration not stated)	nt	nt	nt	18*	39	7	0
CC(C)c1cc2c(c(O)c1O)[C@@]13CCCC(C)(C)C1CC2OC3=O (some centres not stated)	16	-3	-4	44*	2	2	-4
O=C(/C=C/c1ccco1)Nc1nc(-c2ccccn2)cs1	4	7	-2	32*	4	40*	-2
C=CCNC(=O)c1c(CS(=O)(=O)c2ccccc2)noc1C(=O)NCc1ccccc1	-6	-6	6	0	0	nt	nt
O=C(O)c1ccc(Cl)c(NC(=S)NC(=O)c2ccccc2[N+](=O)[O-])c1	-3	-3	1	18*	0	-3	-3

Bioassay records deposited in PubChem by several laboratories.
